Measured potencies and affinities stand elsewhere. Calls of active or inactive are those of the source. No rule for the calls is given here.
Biological target: Kelch-like ECH-associated protein 1 (Homo sapiens) + Nuclear factor erythroid 2-related factor 2 (Homo sapiens) (UniProt Q14145+Q16236)
Assay: Keap1-Nrf2 protein-protein interaction inhibitors, dose response, biochemical, fluorescence polarization, cherry-picked samples (AID 588683);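 also: Kelch domain of Keap1 binding a fluorescein-labelled 9mer Nrf2 peptide; more negative means stronger inhibition of peptide binding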

Chain of Kelch-like ECH-associated protein 1 (Homo sapiens) + Nuclear factor erythroid 2-related factor 2 (Homo sapiens) (Q14145 whole entry, looked up, the tested form may be a part): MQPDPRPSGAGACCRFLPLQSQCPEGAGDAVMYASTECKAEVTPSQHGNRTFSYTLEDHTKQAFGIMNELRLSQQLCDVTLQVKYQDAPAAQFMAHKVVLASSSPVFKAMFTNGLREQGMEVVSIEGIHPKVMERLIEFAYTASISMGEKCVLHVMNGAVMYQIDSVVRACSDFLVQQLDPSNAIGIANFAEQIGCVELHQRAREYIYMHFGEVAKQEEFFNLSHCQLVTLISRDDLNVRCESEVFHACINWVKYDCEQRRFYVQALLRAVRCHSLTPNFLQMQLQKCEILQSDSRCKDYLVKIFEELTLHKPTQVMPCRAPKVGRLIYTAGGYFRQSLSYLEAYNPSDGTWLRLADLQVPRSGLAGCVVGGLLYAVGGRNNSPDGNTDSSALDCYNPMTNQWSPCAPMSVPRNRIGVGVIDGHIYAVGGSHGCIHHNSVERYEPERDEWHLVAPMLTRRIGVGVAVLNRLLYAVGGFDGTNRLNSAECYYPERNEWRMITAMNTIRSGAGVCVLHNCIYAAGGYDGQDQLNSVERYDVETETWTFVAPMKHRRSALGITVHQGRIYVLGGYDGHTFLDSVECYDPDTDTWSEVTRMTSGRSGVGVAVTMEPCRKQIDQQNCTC
Chain of Kelch-like ECH-associated protein 1 (Homo sapiens) + Nuclear factor erythroid 2-related factor 2 (Homo sapiens) (Q16236 whole entry, looked up, the tested form may be a part): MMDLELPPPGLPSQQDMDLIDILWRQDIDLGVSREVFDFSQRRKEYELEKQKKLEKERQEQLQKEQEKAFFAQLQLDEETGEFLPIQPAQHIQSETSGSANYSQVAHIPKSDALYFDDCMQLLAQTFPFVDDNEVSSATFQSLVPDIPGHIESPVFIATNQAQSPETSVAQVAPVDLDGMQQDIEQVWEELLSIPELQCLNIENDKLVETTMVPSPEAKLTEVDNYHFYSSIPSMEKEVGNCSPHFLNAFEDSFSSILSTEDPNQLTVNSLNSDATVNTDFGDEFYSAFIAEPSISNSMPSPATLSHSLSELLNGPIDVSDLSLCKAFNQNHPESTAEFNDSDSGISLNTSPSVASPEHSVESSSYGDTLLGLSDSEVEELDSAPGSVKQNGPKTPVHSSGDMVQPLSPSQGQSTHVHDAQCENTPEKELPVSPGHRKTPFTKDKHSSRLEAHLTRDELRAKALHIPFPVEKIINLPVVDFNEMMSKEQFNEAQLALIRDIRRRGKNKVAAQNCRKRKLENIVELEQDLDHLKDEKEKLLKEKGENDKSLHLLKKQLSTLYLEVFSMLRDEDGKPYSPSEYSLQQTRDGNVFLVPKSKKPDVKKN

| Structure (SMILES) | outcome |
| --- | --- |
| Cc1ccc(-n2nnnc2SCC(=O)c2c(N)n(C3CC3)c(=O)[nH]c2=O)cc1 | inactive |
| O=C(COC(=O)c1ccncc1)Nc1cccc2ccccc12 | inactive |
| CC(Sc1nc2ccccc2s1)C(=O)Nc1nnc(C(C)C)s1 (stereo unspecified) | inactive |
| O=C1c2ccccc2-c2onc3ccc(N4CCCC4)c1c23 | inactive |
| CCOC(=O)C1=C(CSc2nc3c(cc2C#N)CN(C)CC3)OC(N)=C(C#N)C1c1ccncc1 (stereo unspecified) | inactive |
| COc1ccccc1CNC(=O)c1ccccc1NS(C)(=O)=O | inactive |
| CCC1OC2(C)OC(=N)C1(C#N)C(C#N)(C#N)C2c1ccccc1 (stereo unspecified) | inactive |
| O=C(CSCC(=O)Nc1ccccc1)N/N=C/c1c(O)ccc2ccccc12 | inactive |
| O=[N+]([O-])c1cc(C(F)(F)F)ccc1NC1CCN(Cc2ccccc2)CC1 | inactive |
| CCCc1nc2oc3cc(OC)ccc3c(=O)c2c(=O)n1Cc1ccco1 | inactive |
| C/C(=N/Nc1ccccc1C(=O)O)c1cccs1 | inactive |
| Oc1cc(NCCN2CCOCC2)cc2cccnc12 | inactive |
| O=C(NNc1cc(Cl)ccc1Cl)c1cccs1 | inactive |
| Cc1cc(NC(=O)CSc2nnc(-c3ccncc3)n2C)n(-c2ccccc2)n1 | inactive |
| CCC(C(=O)NC1C(=O)N2C(C(=O)O)=C(CSc3nnc(C)s3)CSC12)c1ccccc1 (stereo unspecified) | inactive |
| Cc1cnc(NC(=O)Cc2ccc(S(=O)(=O)N3CCOCC3)s2)s1 | inactive |
| Cc1ccc(O)c(C(=O)c2cnc3c(c2)c(C)nn3-c2ccccc2)c1 | inactive |
| c1ccc(-c2cn3nc4c(nc3n2)CCCC4)cc1 | inactive |
| O=c1[nH]c(/C=C/c2cccc3ccccc23)nc2ccccc12 | inactive |
| O=C(NNS(=O)(=O)c1ccc(F)cc1)c1ccc(O)cc1 | inactive |
| N/C(=N/OC(=O)c1ccc(Cl)cc1)c1ncc([N+](=O)[O-])s1 | inactive |
| O=C(COC(=O)c1cccnc1Cl)Nc1ccc(N2CCCCC2)cc1 | inactive |
| Nc1c(C(=O)Nc2ccccc2F)sc2nc(Cc3ccccc3)cc(C(F)(F)F)c12 | inactive |
| COc1ccccc1Cn1c(=S)[nH]c2ccccc2c1=O | inactive |
| COc1cccc(NC(=O)CN(C)CC(=O)NCc2ccco2)c1 | inactive |
| CN(CC(=O)Nc1cc(C(F)(F)F)ccc1-n1cncn1)Cc1ccccc1N1CCOCC1 | inactive |

| Structure (SMILES) | outcome |
| --- | --- |
| CCCC1OC23CCCCC2C(C#N)(C#N)C1(C#N)C(=N)O3 (stereo unspecified) | inactive |
| CNS(=O)(=O)c1ccc2c3c(cccc13)C(=O)N2C | inactive |
| CCc1cc(C(=O)c2ccc(OC)cc2)c(N)s1 | inactive |
| CCN(CC)C(=O)C1c2ccccc2Oc2ccccc21 | inactive |
| C=CCn1c(=O)/c(=C\c2ccsc2)s/c1=C(/C#N)C(=O)NCCN1CCOCC1 | inactive |
| CC1(C)CC(=O)C(N=Nc2c(F)cccc2F)=C(O)C1 | inactive |
| CCOC(=O)C1=C(C)NC(C)=C(C(=O)OCC)C1c1ccc([N+](=O)[O-])s1 | inactive |
| Cc1cccc(NS(=O)(=O)c2ccc(C)c(C(=O)NCC(c3ccccc3)N(C)C)c2)c1 (stereo unspecified) | inactive |
| COc1ccccc1NC(=O)C(C)OC(=O)C1COc2ccccc2O1 (stereo unspecified) | inactive |
| CCOc1ccc2noc3c2c1C(=O)c1ccccc1-3 | inactive |
| O=c1[nH]c2cc(C(F)(F)F)ccc2n1-c1cc(C(F)(F)F)ccc1O | inactive |
| COc1cc2c3nnc(-c4ccc(F)cc4)c-3cn(Cc3ccccc3F)c2cc1OC | inactive |
| O=C1/C(=C/C=C/c2ccco2)SC(=S)N1NS(=O)(=O)c1ccccc1 | inactive |
| O=C1C=CC(=O)c2c(O)c(N3CCN(CCOCCO)CC3)c(Br)c(O)c21 | inactive |
| CCCCN(C(=O)CC1CCCCC1)c1c(N)n(CC(C)C)c(=O)[nH]c1=O | inactive |
| CC(C)C(C(=O)O)N1C(=O)/C(=C/C=C/c2ccco2)SC1=S (stereo unspecified) | inactive |
| CC(=O)Nc1ccc2c(c1)N(C(=O)CN(C)C)c1ccccc1CC2 | inactive |
| Cc1nnsc1C(=O)N1CCN(c2ccc(F)cc2)CC1 | inactive |
| CCN1CC=C2C(C#N)=C(N)C(C#N)(C#N)C(CCc3ccccc3)C2C1 (stereo unspecified) | inactive |
| S=C1SCN(CC2CC2)CN1CC1CC1 | inactive |
| CCOC(=O)c1c(C)oc2c1c(C=NCCO)c(O)c1ccccc12 | inactive |
| Cc1nc(NS(=O)(=O)c2ccccc2)sc1NC(=O)OCCN(C)C | inactive |
| CCOC(=O)N1CCN(Cc2ccccc2Cl)CC1 | inactive |
| COc1ccc(C=Nc2cccnc2N)cc1 | inactive |
| OC(Cc1ccncc1)(c1ccccc1)c1ccccc1 | inactive |
| N=c1c(C(=O)NCc2ccc(F)cc2)cc2c(=O)n3ccccc3nc2n1Cc1cccnc1 | inactive |

| Structure (SMILES) | outcome |
| --- | --- |
| CC(=O)c1ccc2c(c1)C1C=CCC1C(C(=O)O)N2 (stereo unspecified) | inactive |
| CCCCCSc1nnc2c(n1)OC(C)N(C(C)=O)c1ccccc1-2 (stereo unspecified) | inactive |
| CC(C)C1OC2(C)OC(=N)C1(C#N)C(C#N)(C#N)C2c1ccccc1 (stereo unspecified) | inactive |
| COc1ccc(/C=N/N=C2/CC(C)(C)Cc3n[nH]c(=O)cc32)cc1 | inactive |
| CC(=O)C1C(c2ccc(F)cc2)c2c(noc2C)CC1(C)O (stereo unspecified) | inactive |
| Cc1cc(C)c2nc3sc(C(=O)N4CCOCC4)c(N)c3cc2c1 | inactive |
| COc1ccc(C2=CC(c3ccco3)n3ncnc3N2)cc1 (stereo unspecified) | inactive |
| CCCCN1C(=O)/C(=C2/Sc3ccccc3N2C)S/C1=N\c1ncn[nH]1 | inactive |
| CN1/C(=C\C=C(/C#N)C(=O)Nc2ccc(Cl)cc2)C(C)(C)c2ccccc21 | inactive |
| CN(CCOc1ccc(CC2SC(=O)NC2=O)cc1)c1ccccn1 (stereo unspecified) | inactive |
| NC(=O)CC(NC(=O)Cc1cccc2ccccc12)c1ccc(NCc2ccccc2)c([N+](=O)[O-])c1 (stereo unspecified) | inactive |
| COC(=O)c1cc(C)nc2c1c(C)nn2-c1ccccc1 | inactive |
| CC1(C)CC(=O)C2=C(C1)OC(N)=C(C#N)[C@@H]2c1ccccc1[N+](=O)[O-] | inactive |
| COc1ccccc1N(C)S(=O)(=O)c1ccc(C(=O)NCc2ccccc2CN2CCCC2)cc1 | inactive |
| O=C1NC(c2cc(Cl)cc([N+](=O)[O-])c2O)Nc2ccccc21 (stereo unspecified) | inactive |
| COc1ccc(/C=c2\s/c(=C(/C#N)C(=O)NCc3ccco3)n(-c3ccccc3)c2=O)cc1 | inactive |
| Cc1cc(=O)c2c([nH]1)c(C)cc1[nH]c(C)c(C)c12 | inactive |
| O=C1c2cccc3c(N4CCCCC4)ccc(c23)C(=O)N1c1cccc(O)c1 | inactive |
| N#Cc1c(SCC(=O)Nc2nncs2)sc2c(O)cc(=O)[nH]c12 | inactive |
| CCCCC1OC23CCCCC2C(C#N)(C(=N)O3)C1(C#N)C#N (stereo unspecified) | inactive |
| C=CCn1c(=O)/c(=C/c2ccsc2)s/c1=C(\C#N)C(=O)NCCN1CCOCC1 | inactive |
| CC[C@H](C)[C@H](NC(=O)OCc1ccccc1)C(=O)OCC(=O)N1CCN(c2ccc(F)cc2)CC1 | inactive |
| O=C(O)CC(Cn1cnnn1)c1ccccc1 (stereo unspecified) | inactive |
| N/C(Cc1cccc2ccccc12)=N\O | inactive |

Source: PubChem BioAssay AID588683 (Broad Institute, 2011)
